An excerpt weighted towards active compounds, which were near 3.9% of everything screened.
ATXN viability = Viability Counterscreen for Primary qHTS for Inhibitors of ATXN expression | S2 cells (HEK-293 line with an ATXN2-luciferase reporter) viability, CellTiter-Fluor protease fluorescence, 24 h | Potency, µM (doses to about 56.7 µM), usual class: cytotoxic | hit rate 0.49% among 400,000; also: nearly all actives have a fitted effect of over 40% in size
ATXN2 expr inh = Primary qHTS for Inhibitors of ATXN expression. Potency, µM (series often up to 57 µM), for the others: at the top dose activity change, negative = inhibition, usual class: inhibitors. HEK-293 ATXN2-luciferase reporter, luminescence, 24 h. hit rate 0.72% among 360,000; also: % is scaled to controls: 0 for no effect and ±100 for the full control effect; nearly all actives have a fitted effect of over 55% in size
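qHTS (up to 57 uM final) was run with 24 h compound exposure of reporter cells at 37 °C. Each well was multiplexed: SteadyGlo luminescence measured ATXN2-luciferase expression after a fluorogenic Gly-Phe-AFC viability readout (25 uM final).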
HT1080NT lethal = qHTS for induction of synthetic lethality in tumor cells producing 2HG: qHTS for the HT-1080-NT fibrosarcoma cell line | Potency, µM (top dose mostly 46.1 µM), inactives show at the top dose activity, negative = less viability, hits mostly cytotoxic | hit rate 1.6% among 360,000 | AID 686970, 2013 | HT-1080-NT fibrosarcoma viability, CellTiter-Glo ATP luminescence, 48 h;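 also: NT is the 2HG producing partner of a matched IDH1 knockdown line; 0% = DMSO-treated cells and -100% = media-only wells without cells; nearly all actives have a fitted effect of over 55% in size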
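Read-out is CellTiter-Glo luminescence after 10 minutes at room temperature, following 48 hours' compound treatment of HT-1080-NT cells (750 cells/well, RPMI, 5% FBS, 37 degrees C).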
HT1080 IDH1KD tx = qHTS for induction of synthetic lethality in tumor cells producing 2HG: qHTS for the HT-1080-IDH1KD cell line; HT-1080 IDH1 knockdown viability, ATP luminescence, 48 h; AID 686971, 2013; hit rate 2% among 360,000; Potency, µM (series often up to 46.1 µM), for the others: at the highest dose activity, negative = toxicity, most hits filed as cytotoxic;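 also: 0% = DMSO wells and -100% = cell-free medium wells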
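In this qHTS, HT-1080 cells depleted of IDH1 are exposed for 48 h at 37 °C to compound titrations. Toxicity is scored from CellTiter-Glo luminescence, with DMSO as full viability and medium alone as none.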
TGFb inhibitor = qHTS for Inhibitors of TGF-b; HepG2 CAGA-GFP TGF-b/SMAD3 reporter, GFP fluorescence, 18 h; TGF-beta stimulated, 500 pg/mL final; AID 588855, 2011; hit rate 1.2% among 410,000; Potency, µM (titrated, usually from 46.1 µM), inactives show at the highest dose activity, negative = inhibition, actives largely listed as inhibitors; also: % is scaled to controls: 0 for no effect and ±100 for the full control effect; nearly all actives have a fitted effect of over 65% in size
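Per well, imaged GFP fluorescence of HEPG2 CAGA-GFP cells gives the signal; cells get compound, then TGF-beta (500 pg/mL final), 18 h at 37 degrees C; %Activity versus -TGF-beta and +DMSO controls.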
HepG2 tox = qHTS for Inhibitors of TGF-b: Cytotox Counterscreen. hit rate 0.76% among 410,000. HepG2 CAGA-GFP viability, ATP luminescence, 18 h. Potency, µM (top dose mostly 46.1 µM), for the others: at the top dose activity change, negative = cytotoxicity, most hits filed as cytotoxic
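CellTiter-Glo luminescence gave cytotoxicity after 18 hours at 37 degrees C. The cells were HepG2 CAGA-GFP in 1% FBS DMEM, stimulated with 500 pg/mL TGF-beta after compound addition. %Activity was normalised to no-cell wells (complete cell-killing) and DMSO (no toxicity), and curves were fitted and classified.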
An asterisk follows results filed as active; i = inactive; ? = inconclusive; · = no result shown. Calls follow the shape of the dose curve; as a rule, active = well fitted curve in the direction sought with a large enough effect; inconclusive = small, poorly fitted or top-dose-only effect, or another doubt; inactive = no such curve, though single readings can be large; an effect the other way counts as inactive or inconclusive. Potency is read from the fitted curve at half-maximal effect.

SMILES	ATXN viability	ATXN2 expr inh	HT1080NT lethal	HT1080 IDH1KD tx	TGFb inhibitor	HepG2 tox
CCCCC#Cc1cncc(C(=O)NN)c1	i	?	-11.3%	-19.2%	11.7%	-24.3%
CCc1ccc(C(=O)c2cn(CC(=O)Nc3cc(OC)ccc3OC)c3ccc(C)cc3c2=O)cc1	i	4.4%	·	·	-16.2%	4.5%
COc1cc(CNc2ccc3[nH]c(=O)[nH]c3c2)ccc1OCc1ccc(F)cc1	i	3.5%	-10.3%	-24.7%	-18.8%	-6.1%
O=C(NCC1Cc2cccc(-c3cnccn3)c2O1)c1ccc(F)c(Cl)c1 (stereo unspecified)	i	·	·	·	·	·
Cc1cccc(N(CC(=O)Nc2c(C)n(C)n(-c3ccccc3)c2=O)S(C)(=O)=O)c1C	i	-1.5%	1.0%	1.8%	2.82µM*	-4.8%
Cc1ccc(-c2[nH]c3ccccc3c2C(C[N+](=O)[O-])c2ccco2)cc1 (stereo unspecified)	i	0.0%	16.4µM*	?	?	15.8µM*
COc1ccc(C(=O)N2c3ccccc3C(=O)OC2c2ccc3c(c2)OCO3)cc1 (stereo unspecified)	i	23.4%	-0.9%	-3.1%	37.5%	-13.8%
Cc1cccc(N=C2NN=C(c3ccc4c(c3)OCCO4)CS2)c1	i	15.3%	?	?	-1.4%	-25.1%
CC(C)[C@H](NC(=O)Cc1ccccc1)C(=O)OCc1cc(=O)n2c(n1)sc1ccccc12	i	6.3%	-10.8%	-14.6%	15.8µM*	-24.5%
COc1ccc(-c2onc(C)c2-c2cnn(-c3ccccc3)c2)c(O)c1	i	-19.4%	-7.7%	?	?	-40.1%
CC(C)CCNC(=O)CN1C(=O)CCn2nc(-c3cn(C)c4ccccc34)cc21	i	-4.6%	·	·	-18.7%	-4.9%
O=C1[C@H](Cc2ccccc2)NCC=CC[C@@H](c2ccc(Cl)cc2)N1Cc1ccc(Cl)cc1	·	?	?	?	?	-90.7%
CCn1c(SCC(=O)Nc2cc(C)on2)nc2sc3c(c2c1=O)CCCC3	·	?	10µM*	?	-19.0%	-28.6%
COC1C(CO)OC(n2c3c(Cl)cccc3c3c4c(c5c6cccc(Cl)c6[nH]c5c32)C(=O)NC4=O)C(O)C1O (stereo unspecified)	?	?	4.61µM*	5.8µM*	?	-46.2%
CN(C)CCNc1cccc2sc3ccc(O)cc3c(=O)c12	i	17.8µM*	9.2µM*	11.6µM*	4.47µM*	-58.1%
CCN1CCN(c2ncc3c(n2)CC(c2cc(OC)c(OC)c(OC)c2)CC3=O)CC1 (stereo unspecified)	i	-18.3%	?	4.11µM*	1.5%	4.3%
Cc1cc(CNC(=O)c2cnn(-c3nccc(-c4cc(C)sc4C)n3)c2C2CC2)on1	i	·	·	·	·	·
S=C(NCCCN(Cc1ccc(Cl)cc1)c1ccc(Br)cn1)NCc1ccc2nc[nH]c2c1	·	·	·	·	?	-5.1%
Cc1ccc(NCC(=O)N/N=C\C(Br)=C\c2ccccc2)cc1	?	?	?	15.8µM*	?	-67.1%
COc1ccc(S(=O)(=O)c2c(SC)nn(CC(=O)Nc3ccc(C)c(Cl)c3)c2N)cc1	?	?	·	·	7.08µM*	5.5%
[O-][n+]1cccc(/C(Cl)=N/OC[C@@H](O)CN2CCCCC2)c1	i	13.6%	·	·	·	·
CCN(CC)c1ccc(/C=C/c2sc3ccccc3[n+]2CCCCI)cc1	·	·	·	·	12.6µM*	-53.7%
CCc1ccc(-c2cc(C)no2)cc1S(=O)(=O)NCc1ccccc1OC	?	·	-12.4%	-4.5%	-19.0%	-28.8%
Cc1ccc(S(=O)(=O)N2CCN(CC(O)COc3ccccc3)CC2)cc1 (stereo unspecified)	i	-12.7%	-2.5%	-17.1%	-3.1%	5.8%
CCc1nc2c(OCCC3CCCCC3)cccn2c1N(C=O)Cc1ccc(OC)cc1	i	?	?	?	?	20µM*
CC1CCc2nc(NC(=O)Cc3ccc(Cl)cc3)sc2C1 (stereo unspecified)	i	16.4%	·	·	15.8µM*	-47.1%
